Compounds without any hit were thinned out: in the full panel of roughly 83,000, 20% have a hit.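 Interpretation: 100, growth as untreated; towards 0, rising growth inhibition; 0, no net growth; 0 to -100, cell death. Compounds scoring below 10 were considered active.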 Values without a mark were called inactive. Calls of active or inactive are those of the source.

The subject of this assay is HOP-62 NSCLC. Nature of the assay: NCI-60 one-dose screen, 48 h (100 = growth as untreated, 0 = no growth, -100 = all killed). The settings on record: 10 µM unless noted. The protocol: Growth inhibition of the HOP-62 human Non-Small Cell Lung tumor cell line is measured as a screen for anti-cancer activity. Cells are grown in 96 well plates and exposed to the test compound for 48 hours. Compounds are tested at a single concentration, which is 10^-5 M for most compounds. The reported endpoint is percent growth (GI% or GIPRCNT), where numbers from 0 - 100% represent growth inhibition, and numbers from -100% - 0 represent cell death. For example, a value of 40 represents 60% growth inhibition. A value of 0 means no net growth occurred over the course of the experiment. A value of -40 indicates 40% of cells at the beginning of the experiment died by the end of the experiment. A value of -100 means all cells are dead at the end of the experiment.
NCI-60 Human Tumor Cell Lines Screen was performed using the standard one-dose NCI protocol, which is described in more detail at https://dtp.cancer.gov/discovery_development/nci-60/default.htm.
Compounds with GIPRCNT values below 10 were considered active. Activity score was based on GIPRCNT using the following formula: […]
Score is 0 for GIPRCNT values of 100 or above, 50 for GIPRCNT values of 0, and 100 for GIPRCNT values of -100.
For `Clc1ccc(-c2nc3ccccc3s2)cc1Cl`, the growth is 104%.

Turning to `O=C1NN(C(=O)c2ccc(Cl)cc2)C(c2ccccc2)=N/C1=C\c1ccc(F)cc1`, the growth was 99.1%.

For `O=C(Nc1ccc2c(c1)OCO2)C(=O)c1c[nH]c2cc(F)ccc12`, the growth was 54.4%.

For the molecule `N=C(N)c1ccc(-c2ccc(-c3ccc(-c4cccs4)s3)s2)cc1`, the growth is 93.8%.

Consider `CCCCNC(=O)Oc1ccc(/C(=C(\C)c2ccccc2)c2ccc(OCCN(CC)CC)cc2)cc1`, for which the growth was 88.2%.

Regarding `COc1ccc2c(c1)[nH]c(=O)c1c3cc(C)c(C)cc3cn21`, the growth was -27.8% (active).

In the case of `COc1cc(-c2nc(-c3nc4ccc(Cl)cc4[nH]3)cc3c2[nH]c2ccccc23)cc(OC)c1OC`, the growth was 83.7%.

For `COc1cc(NC(=O)SC2=NCCS2)cc(OC)c1`, the growth was 108%.

For the molecule `O=C1NC(=C(Cl)Cl)/C(=N/S(=O)(=O)N2CCC(C3(C(F)(F)F)N=N3)CC2)N1`, the growth was 104%.

Turning to `CC1CCC(C)N(C)C1` (stereo not given), the growth was 107%.

`COc1ccc2c(c1)[nH]c(=O)c1c3cc(OC)ccc3cn21`: the growth is 20%.

Regarding `c1coc(CNc2ccnc(Nc3ccc(OCCN4CCCCC4)cc3)n2)c1`, the growth was 93.1%.

For `CCOC(=O)NNC(=S)Nc1ccccc1`, the growth is 102%.

`CCn1c2ccccc2c2cc(NC(=O)Nc3ccc([N+](=O)[O-])cc3C)ccc21`: the growth was 49.4%.

For `O=C(NCc1cn(Cc2cccc(Oc3ccccc3)c2)nn1)c1cccnc1Nc1ccc(F)cc1`, the growth was 59.3%.

Turning to `Cc1ccc(-c2cc3nc(C(Cl)Cl)nc(-c4ccccc4C)n3n2)cc1`, the growth was 68.3%.

With `COc1cc(/C=C/C(=O)N2CCN(C(=O)/C=C/c3cc(OC)c(OC)c(OC)c3)CC2)cc(OC)c1OC`, the growth was 102%.

With `COc1cc(-c2nn(-c3cccc(NC(=O)Nc4ccc(Cl)c(Cl)c4)c3)cc2-c2ccncc2)ccc1Cl`, the growth was 10.2%.

With `CCOC(=O)CC(=O)OC`, the growth was 102%.

With `CC(C)(C)n1cc(-c2ccnc(NCCNS(=O)(=O)c3ccc(C(F)(F)F)cc3)c2)c(-c2cccc(O)c2)n1`, the growth is 71.5%.

With `O=C1/C(=C/c2ccccc2)CN(C(=O)CCN2CCC(=NO)CC2)C/C1=C\c1ccccc1`, the growth is 49.9%.

With `O=c1cc/c(=N\Nc2ccccc2)c(=O)/c1=N/Nc1ccccc1`, the growth is 84.8%.

`CCN1CCN(c2nc(NNC(=O)c3ccccc3)nc(N3CCN(C(c4ccccc4)c4ccccc4)CC3)n2)CC1`: the growth is 79.7%.

With `N/C(=N\C(N)=N\c1nc2ccccc2s1)c1ccncc1`, the growth was 60.7%.

`CCOC(=O)c1cc(C(=O)c2cc(OC)c(OC)c(OC)c2)n2c1ccc1ccccc12`: the growth is 21.6%.

On to `COc1ccc(-c2nc3sccn3c2/C=C/C(=O)c2cc(F)cc(F)c2)cc1`, for which the growth is 85.8%.

Regarding `CC1CN(c2oc(-c3ccccc3)nc2C#N)CC(C)O1` (stereo not given), the growth was 103%.

In the case of `O=c1[nH]c2ccc(Br)cc2c2c1C(c1ccc(Cl)cc1)c1c(ncn3nc(-c4ccco4)nc13)O2` (stereo not given), the growth was 50%.

As to `COc1ccncc1S(=O)(=O)NC(=O)Nc1ccc(Cl)c(Cl)c1`, the growth is 83.9%.

Consider `C/C=C/C1=CN2C(=O)c3cc(OC4OC(C)C(NC)C(C)(O)C4O)c(C)cc3N=C[C@@H]2C1` (stereo not given in full), for which the growth is -8.97% (active).

On to `COC(=O)c1cc(=O)nc(N/N=C/c2ccco2)s1`, for which the growth is 103%.

As to `CSc1nc2c(c(=O)[nH]1)C(c1ccc(C)cc1)C=C(C(=O)O)N2` (stereo not given), the growth is 107%.

Take `O=C(Nc1ccc(NCCN2CCOCC2)nc1)c1ccc([N+](=O)[O-])cc1`: the growth was 103%.

For `Fc1ccccc1-c1nc(-c2nc3cc(Cl)c(Cl)cc3[nH]2)c2ccccn12`, the growth is 68.8%.

Regarding `C=C1CCC2C(C)(CO)C(O)CCC2(C)C1CC(NCc1ccccc1)C1=CCOC1=O` (stereo not given), the growth is 107%.

With `O=[N+]([O-])c1ccc(OCCCOc2ccccc2)cc1`, the growth was 96.9%.

`C=C(C)[C@@H]1CC[C@]2(C(=O)N3CCNCC3)CC[C@]3(C)[C@H](CC[C@@H]4[C@@]5(C)C/C(=C/c6ccncc6)C(=O)C(C)(C)[C@@H]5CC[C@]43C)[C@@H]12`: the growth was 107%.

Turning to `Cc1ccc2nc(Cl)cc(=O)n2c1`, the growth was 100%.

For `COc1cc(-c2nn(-c3cccc(NC(=O)Nc4cccc(C(F)(F)F)c4)c3)cc2-c2ccncc2)ccc1Cl`, the growth was -29.8% (active).

For the molecule `Cc1ccc2nc(-c3cc4c([nH]c5ccccc54)c(-c4ccc(F)c(F)c4)n3)[nH]c2c1`, the growth is 79.8%.

Source of the values: PubChem BioAssay (NCI).
